Source: PubChem BioAssay (NCI)
This is part of a sample that, as a whole, favours compounds with a hit. Of some 79,000 tested, about 15% had one in any assay. No stated cut-off is given here; in the data, active means growth inhibition above about 70%; inactive means the rest.

What was measured:
[1] = NCI Yeast Anticancer Drug Screen. Data for the rad50 strain (AID 155);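 further: 0% = growth of vehicle-only cultures of the same strain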; details: S. cerevisiae rad50 strain growth inhibition; at 50.0 µM; active compounds read high
How it was run: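 Yeast carrying a defined DNA repair defect were exposed to test compounds, and growth was compared with vehicle-treated controls to give percent inhibition.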

[2] = NCI Yeast Anticancer Drug Screen. Data for the mec2-1 strain (AID 157); details: S. cerevisiae mec2-1 strain, at 50.0 µM, active compounds read high
How it was run: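 Strain: mec2-1 (DNA repair/cell cycle alteration). Compound exposure, then growth measured; inhibition expressed relative to vehicle.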

[3] = NCI Yeast Anticancer Drug Screen. Data for the sgs1 mgt1 strain (AID 161);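 further: 0% = growth of cultures given vehicle only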; details: S. cerevisiae sgs1 mgt1 strain, at 50.0 µM, active compounds read high
How it was run: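 Test agents were incubated with a DNA-repair-mutant yeast strain. Growth was then read and compared against vehicle-treated controls.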

[4] = NCI Yeast Anticancer Drug Screen. Data for the cln2 rad14 strain (AID 165);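 further: 0% = growth equal to vehicle treated cultures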; details: S. cerevisiae cln2 rad14 strain, at 50.0 µM, active compounds read high
How it was run: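 Compounds are applied to the cln2 rad14 yeast strain, and growth is then compared with that of vehicle-treated cultures to give inhibition.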

[5] = NCI Yeast Anticancer Drug Screen. Data for the bub3 strain (AID 167); details: S. cerevisiae bub3 mutant strain, at 50.0 µM, active compounds read high
How it was run: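 Compounds were applied to a genetically altered yeast strain carrying a cell-cycle control defect. Growth inhibition was scored against vehicle-treated controls.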

[6] = NCI Yeast Anticancer Drug Screen. Data for the mlh1 rad18 strain (AID 175); details: S. cerevisiae mlh1 rad18 strain growth inhibition; at 50.0 µM; active compounds read high
How it was run: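 Read-out is yeast growth inhibition, calculated against vehicle-only controls. The compound was applied to a strain engineered with DNA damage repair alterations.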

Measured: growth inhibition

CC(C)OC(C(=O)O)c1ccccc1 (stereo unspecified)
inactive: [1] -18.2% | [2] 2.2% | [3] -3.65% | [4] 11.8% | [5] 1.05% | [6] 0%

Cc1cc(C)c(N)c(S(=O)(=O)O)c1
inactive: [1] -0.7% | [2] -6.45% | [3] -24.1% | [4] -63% | [5] 11.2% | [6] -13.7%

CCCCN(CCCC)CCCO
inactive: [1] -14.4% | [2] -24.5% | [3] -11.3% | [4] -27.7% | [5] -2.7% | [6] -21.1%

CCCCCCCCCCC(C)Br (stereo unspecified)
inactive: [1] 19.9% | [2] -12.1% | [3] 10.3% | [4] 1.3% | [5] 28.6% | [6] 1.75%

CCOC(=O)C1=C(Nc2ccc(Br)cc2)C(=O)N(CC)C1
inactive: [1] 12.7% | [2] 1.2% | [3] 33% | [4] 14.9% | [5] 42.7% | [6] 19.1%

Cc1ccc(C(O)C2CC2)cc1 (stereo unspecified)
inactive: [1] -24.2% | [2] -38.6% | [3] -23.1% | [4] 11.4% | [5] -21.6% | [6] -0.65%

COc1ncnc2c1cnn2C
inactive: [1] 7.6% | [2] 3.6% | [3] 13.3% | [4] -35.1% | [5] -3.85% | [6] 2.9%

O=C(O)CCCCNC(=O)c1ccccc1
inactive: [1] 19.6% | [2] -14.4% | [3] 3.25% | [4] 12.3% | [5] -4.8% | [6] 9.4%

CC1=C(/C=C/C(C)=C/C=C/C(C)=C/CO)C(C)(C)CCC1
inactive: [1] 14.8% | [2] 4.45% | [3] -3.15% | [4] 10.7% | [5] -42.2% | [6] 6.55%

c1ccc(Cc2ccccc2)cc1
inactive: [1] 12.8% | [2] 39.2% | [3] -21.8% | [4] 1.5% | [5] -1.1% | [6] 1.15%

C#CC(C)(O)c1ccc(Cl)cc1 (stereo unspecified)
inactive: [1] 14.4% | [2] -2.15% | [3] 8.7% | [4] -7.35% | [5] -26.4% | [6] 2.65%

CN(C)c1ccc2nc3ccc(=N)cc-3sc2c1
inactive: [1] 4.55% | [2] -19.1% | [3] 18.6% | [4] 7.45% | [5] -15.2% | [6] 22.4%

OCC1OC(OC2C(O)C(CO)OC2(CO)OC2OC(CO)C(O)C(O)C2O)C(O)C(O)C1O (stereo unspecified)
inactive: [1] -18.1% | [2] -7.95% | [3] -31.8% | [4] -3.15% | [5] -14.2% | [6] -14.7%

CSC[C@H](NC(=O)COc1cccc2cnccc12)C(=O)NC(Cc1ccccc1)C(O)C(=O)N1CSC[C@H]1C(=O)NC(C)(C)C (stereo partly specified)
inactive: [1] -34.3% | [2] -17.2% | [3] -28.9% | [4] 17.6% | [5] 2.3% | [6] -51.4%

COC(=O)c1cccc(Br)c1
inactive: [1] -4.4% | [2] 1.5% | [3] -4.75% | [4] -29.5% | [5] 0.15% | [6] 13.4%

c1ccc2c(N3CCCCC3)ncnc2c1
inactive: [1] 0.85% | [2] -1% | [3] -4.65% | [4] 4.8% | [5] 2.15% | [6] -3%

Nc1ncnc2c1nc(N)n2C1OC(CO)C(O)C1O (stereo unspecified)
inactive: [1] -2.6% | [2] -17.9% | [3] 0.4% | [4] -23.4% | [5] 15.3% | [6] 0%

Cc1ncc(C#N)c(N)n1
inactive: [1] -24.9% | [2] -18% | [3] 12.9% | [4] -7.1% | [5] -3.05% | [6] -5.4%

CCCCCCCCCCCCCCCCC1CC(=O)OC1=O (stereo unspecified)
inactive: [1] -4.35% | [2] -12.2% | [3] 5.9% | [4] 4.3% | [5] -11.3% | [6] 4.55%

CC(O)COc1ccc(-c2ccccc2)cc1 (stereo unspecified)
inactive: [1] 5.5% | [2] -2.9% | [3] 33% | [4] 15.9% | [5] 28.1% | [6] 19.9%

CC(=O)OCC(=O)[C@@]1(O)CC[C@H]2[C@@H]3CC[C@@H]4C[C@H](O)CC[C@]4(C)[C@H]3C(=O)C[C@@]21C
inactive: [1] 19.7% | [2] 7.15% | [3] 25.4% | [4] 7.75% | [5] -2.85% | [6] 20.6%
